Screening results deposited in PubChem by several laboratories.
Sampled rows, rich in hits. Any-hit rate of the full collection: about 1.6%.
TNAP act DEA = human TNAP enzyme activators, primary screen, biochemical, luminescent, intermediate phosphate acceptor level. purified TNAP, CDP-star luminescence, 100 mM DEA, 30 min; hits give high values; scale: 0 levamisole-inhibited, 1 vehicle-only enzyme. Alkaline phosphatase, tissue-nonspecific isozyme (Homo sapiens), P05186. 64,000 tested, under 10 active. activation factor at 20 µM. AID 813, 2007;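 active means activation factor of at least 2 at 20 µM, relative to controls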
Target sequence (P05186 whole entry, looked up): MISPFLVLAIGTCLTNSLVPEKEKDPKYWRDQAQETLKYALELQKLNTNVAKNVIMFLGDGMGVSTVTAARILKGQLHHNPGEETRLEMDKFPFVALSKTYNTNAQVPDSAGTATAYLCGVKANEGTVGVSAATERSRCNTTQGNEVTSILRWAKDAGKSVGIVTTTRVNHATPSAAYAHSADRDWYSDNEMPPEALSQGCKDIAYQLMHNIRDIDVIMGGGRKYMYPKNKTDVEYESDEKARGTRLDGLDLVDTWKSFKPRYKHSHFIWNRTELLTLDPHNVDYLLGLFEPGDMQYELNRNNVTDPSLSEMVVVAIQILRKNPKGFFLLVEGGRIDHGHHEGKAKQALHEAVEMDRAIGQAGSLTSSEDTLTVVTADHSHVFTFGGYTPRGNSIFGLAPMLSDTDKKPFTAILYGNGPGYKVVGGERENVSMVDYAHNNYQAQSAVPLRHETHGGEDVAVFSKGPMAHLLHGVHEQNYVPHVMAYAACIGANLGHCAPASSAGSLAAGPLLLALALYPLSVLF
PTPN22 inh 2 = PTPN22 phosphatase inhibitors, primary screen, biochemical, DiFMUP fluorescence, 2 µM; Tyrosine-protein phosphatase non-receptor type 22 (Homo sapiens), Q9Y2R2; recombinant LYP catalytic domain; inhibition, % at 2 µM; actives 0.21% (n = 96,000); AID 640, 2007;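 active means inhibition at 2 µM at or above a set limit, the screen mean plus 3 SD, cut at about 24% in these data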;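 further: 0% = DMSO with enzyme and 100% = enzyme fully blocked by orthovanadate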
PTPN22 act = LYP phosphatase activators, primary screen, biochemical, DiFMUP fluorescence, 2 µM; Tyrosine-protein phosphatase non-receptor type 22 (Homo sapiens), Q9Y2R2; recombinant LYP; 0 = plate median, 100 = signal doubled; activation, % at 2 µM; actives 0.11% (n = 96,000);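 active means activation at 2 µM above a set limit, the mean plus 5 SD, cut at about 37% in these data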
PLAP activator = PLAP enzyme activators, biochemical, luminescence, HTS; AID 696, 2007; Alkaline phosphatase, placental type (Homo sapiens), P05187; activation fold at 20 µM; purified PLAP enzyme, luminescent substrate read-out; hits give high values; actives 1.2% (n = 96,000); in the data active means activation fold above about 2
MT1-MMP txn act = MT1-MMP promoter reporter activation – cell-based, luciferase luminescence, primary screen | HT1080 MT1-MMP promoter luciferase reporter, overnight; hits give high values | activation factor at 10 µM | actives 0.16% (n = 86,000);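 active means activation factor of at least 2 for MT1-MMP transcription at 10 µM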
* hit, by the source's call.

`COc1ccccc1-n1cnc2cc(NCc3ccccn3)ccc21` gave PTPN22 inh 2 16, PTPN22 act -14, PLAP activator 1 and MT1-MMP txn act 1.4.
For COc1ccc(N2CCN(C(=O)CCCn3c(=O)[nH]c4cc(Cl)ccc4c3=O)CC2)cc1 the results were PTPN22 inh 2 -3, PTPN22 act 3, PLAP activator 2* and MT1-MMP txn act 1.1.
`COC(=O)c1ccc(C2c3c(n[nH]c3C)C(=O)N2c2ccc(C)cc2)cc1` (stereo not drawn) gave TNAP act DEA 1, PTPN22 inh 2 -3, PTPN22 act 3, PLAP activator 2.3* and MT1-MMP txn act 0.9.
Cc1ccc(-c2noc(CCC(=O)N3CCCc4ccccc43)n2)cc1 was read as TNAP act DEA 0.9, PTPN22 inh 2 -2, PTPN22 act 2, PLAP activator 1.6 and MT1-MMP txn act 1.1.
CN(C)C(=O)[C@H]1C[C@@H]1[C@H](NC(=O)OCc1ccccc1)c1ccccc1 was read as MT1-MMP txn act 1.1.
Screening COC(=O)C1=CNC=C(C(=O)OC)C1c1ccc(C(=O)OC)cc1 returned TNAP act DEA 1, PLAP activator 2* and MT1-MMP txn act 1.2.
For CCC(=O)Nc1nc2ccccc2n1CCN(CC)CC the results were TNAP act DEA 1, PTPN22 inh 2 -12, PTPN22 act 8, PLAP activator 1.5 and MT1-MMP txn act 1.1.
For CCC1(C)N=C(c2ccc3c(c2)OCO3)CC(c2ccccc2O)N1 (stereo not drawn) the results were PTPN22 inh 2 0, PTPN22 act -1, PLAP activator 1 and MT1-MMP txn act 2.4*.
Screening CCOc1ccc(N=C2NC(=O)S/C2=C\c2ccc(Cl)cc2)cc1 returned PTPN22 inh 2 26*, PTPN22 act -22 and PLAP activator 0.8.
For C=C(C)COc1ccc(-c2[nH]ncc2-c2ccccc2)c(O)c1 the results were PTPN22 inh 2 5, PTPN22 act -2, PLAP activator 1.7 and MT1-MMP txn act 1.
Screening COC(=O)c1ccc(C(NC(=O)OCc2ccccc2)/C(F)=C/[C@@H](C)C(=O)N[C@@H](CO)Cc2ccccc2)cc1 (stereo partly drawn) returned MT1-MMP txn act 1.1.
Screening COc1ccc(-c2nc(=S)[nH][nH]2)cc1 returned TNAP act DEA 0.8, PTPN22 inh 2 -4, PTPN22 act 4, PLAP activator 2* and MT1-MMP txn act 1.1.
CCc1cc(C)cc(OCCNC(=O)c2ncn[nH]2)c1 was read as TNAP act DEA 1, PTPN22 inh 2 -18, PTPN22 act 17, PLAP activator 2* and MT1-MMP txn act 1.2.
Cc1ccc2oc(Nc3nc(C)cc(C)n3)nc2c1 was read as TNAP act DEA 1.1, PTPN22 inh 2 -3, PTPN22 act 3, PLAP activator 2.8* and MT1-MMP txn act 1.5.
`Cc1cc(C)nc(SCC(=O)Nc2ccc(S(=O)(=O)N3CCCCC3)cc2)n1` gave PTPN22 inh 2 2, PTPN22 act -1, PLAP activator 2.1* and MT1-MMP txn act 1.
`Cc1ccc(-c2cccc(NC(=O)C3C4C=CC(C4)C3C(=O)O)c2)o1` (stereo not drawn) gave PTPN22 inh 2 -4, PTPN22 act 2 and PLAP activator 1.1.
Screening O=c1oc2ccccc2n1CSc1nc2ccccc2s1 returned TNAP act DEA 0.9, PTPN22 inh 2 -5, PTPN22 act 5, PLAP activator 0.5 and MT1-MMP txn act 2.1*.
`O=C(O)C1CCC(=O)N1Cc1ccccc1Cl` (stereo not drawn) gave TNAP act DEA 1.1, PLAP activator 0.9 and MT1-MMP txn act 1.2.
COc1ccc(CN2CCN(C(=O)c3ccco3)CC2)cc1 was read as TNAP act DEA 0.9, PTPN22 inh 2 37*, PTPN22 act -36, PLAP activator 0.9 and MT1-MMP txn act 1.1.
Screening Cc1ccc(Cn2c(=N)c(C(=O)NCc3ccco3)cc3c(=O)n4ccccc4nc32)cc1 returned TNAP act DEA 0.9, PTPN22 inh 2 31*, PTPN22 act -28 and MT1-MMP txn act 1.3.
CCCCCOCC1CC(C/C(C)=N/Nc2nc(-c3ccccc3)cs2)C(=O)O1 (stereo not drawn) was read as PTPN22 inh 2 -19, PTPN22 act 21 and PLAP activator 1.1.
`CCOC(=O)c1ccc(NC(=O)N2CC(C)OC(C)C2)cc1` (stereo not drawn) gave TNAP act DEA 0.9, PTPN22 inh 2 -12, PTPN22 act 4, PLAP activator 1.5 and MT1-MMP txn act 2*.
For COc1ccc(-c2nnn(Cc3ccccc3F)n2)cc1 the results were PTPN22 inh 2 2, PTPN22 act -2 and MT1-MMP txn act 2.3*.
For COc1ccc(C2=CSC3=C(C(=O)c4cccc(S(=O)(=O)N(C)C)c4)CCN23)cc1 the results were PTPN22 inh 2 5, PTPN22 act -4, PLAP activator 2.9* and MT1-MMP txn act 1.
Screening Cc1ccn2cc(CNS(=O)(=O)c3ccc(Cl)s3)nc2c1 returned TNAP act DEA 1.3, PTPN22 inh 2 6, PTPN22 act -7 and PLAP activator 2.1*.
`CC1=NN(C(=O)Cc2ccc([N+](=O)[O-])cc2)C(O)(c2ccccc2)C1` (stereo not drawn) gave PTPN22 inh 2 7, PTPN22 act -5, PLAP activator 1.3 and MT1-MMP txn act 1.
For COc1ccc(CN2CCOCC2)cc1 the results were PTPN22 inh 2 10, PTPN22 act -8, PLAP activator 0.9 and MT1-MMP txn act 1.
CCCC[C@@H]1C[C@H]1C(NC(=O)c1ccco1)c1ccc(Cl)cc1 (stereo partly drawn) was read as MT1-MMP txn act 1.3.
`CC(=O)NCCn1c(SCc2ccc(C)cc2C)nc2ccccc2c1=O` gave PTPN22 inh 2 -10, PTPN22 act 8, PLAP activator 2.5* and MT1-MMP txn act 1.1.
Cc1cc(C)c(S(=O)(=O)N2CCC(C(=O)NCc3ccc(Cl)cc3Cl)CC2)c(C)c1 was read as PTPN22 inh 2 -5, PTPN22 act 6, PLAP activator 2.4* and MT1-MMP txn act 1.
Screening O=C1CC(c2ccccc2)n2nc(NS(=O)(=O)c3ccccc3)nc2N1 (stereo not drawn) returned TNAP act DEA 1, PTPN22 inh 2 3, PTPN22 act -7, PLAP activator 2* and MT1-MMP txn act 1.
For COC(=O)[C@@]1(Cc2ccc(OC)cc2)[C@H]2c3cc(C(=O)N(C)C)n(Cc4ccc(O)c(OC)c4)c3C[C@H]2CN1C(=O)c1ccccc1 the results were MT1-MMP txn act 1.1.
Screening O=C(c1cc(-n2cnnc2)ccc1Cl)N1CCN(c2nc(-c3ccccc3)cs2)CC1 returned TNAP act DEA 1, PTPN22 inh 2 12, PTPN22 act -13, PLAP activator 1.1 and MT1-MMP txn act 1.1.
Screening CCOc1ccc(NC(=O)CNC(=O)c2cn(-c3ccccc3OC)c(=O)c3ccccc23)cc1 returned PTPN22 inh 2 -14, PTPN22 act 11, PLAP activator 2* and MT1-MMP txn act 1.1.
